Common to all, as to experiment: DAPPL (digital affinity profiling via proximity ligation, sequencing); 10 mM Tris-HCl pH 7.5, 50 mM NaCl, 1 mM DTT, 4% glycerol, room temperature, 30 min; GST-TFs on glutathione beads, 16-mer random dsDNA library, 0.1% formaldehyde crosslink after washing; high values mean tight binding
One assay addresses T1, FEV (Homo sapiens, UniProt Q99581 1-238).
T1 sequence: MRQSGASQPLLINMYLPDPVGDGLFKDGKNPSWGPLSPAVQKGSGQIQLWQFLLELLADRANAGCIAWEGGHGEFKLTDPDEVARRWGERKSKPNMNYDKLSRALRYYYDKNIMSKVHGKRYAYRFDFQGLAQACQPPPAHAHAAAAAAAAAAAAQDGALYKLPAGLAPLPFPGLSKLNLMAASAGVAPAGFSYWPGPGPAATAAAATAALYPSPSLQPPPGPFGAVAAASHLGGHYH
To be noted: protein: recombinant; tags: N-terminal GST; dsDNA, one strand shown. The method, boiled down: (§1)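 After expression in yeast as GST fusions, human transcription factors were bound to glutathione beads, DNA-barcoded and mixed with a tag-only sample. The pools were incubated with 200 nmole of a 16-mer random double-stranded DNA library in Tris/NaCl/DTT/glycerol buffer (30 min, room temperature), washed and crosslinked with 0.1% formaldehyde. Proximity ligation with BsaI/T4 ligase ran for 1 h at 37 °C, before PCR amplification and sequencing on an Illumina NextSeq500. Binding signal is a hexamer's read frequency for a factor divided by its frequency for the tag-only sample.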

For a further assay, the target named is ETV5 (Homo sapiens, UniProt P41161 1-510). The settings on record: protein: recombinant; tags: N-terminal GST; dsDNA, one strand shown. A digest of the protocol: as §1
Chain of ETV5 (P41161 whole entry): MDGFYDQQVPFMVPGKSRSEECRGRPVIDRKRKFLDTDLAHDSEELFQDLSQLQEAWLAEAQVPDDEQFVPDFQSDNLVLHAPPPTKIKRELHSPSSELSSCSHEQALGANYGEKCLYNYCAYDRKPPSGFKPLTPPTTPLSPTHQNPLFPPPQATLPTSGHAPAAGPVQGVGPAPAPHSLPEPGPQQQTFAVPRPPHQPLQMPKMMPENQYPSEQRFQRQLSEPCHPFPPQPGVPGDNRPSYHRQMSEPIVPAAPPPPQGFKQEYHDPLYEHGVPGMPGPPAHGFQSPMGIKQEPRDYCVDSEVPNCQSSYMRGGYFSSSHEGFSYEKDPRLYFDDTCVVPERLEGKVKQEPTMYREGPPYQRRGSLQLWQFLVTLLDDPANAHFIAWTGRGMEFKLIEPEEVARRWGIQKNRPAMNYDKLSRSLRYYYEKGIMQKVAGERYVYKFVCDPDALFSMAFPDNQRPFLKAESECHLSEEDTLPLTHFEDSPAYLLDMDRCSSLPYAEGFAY
Another assay has as its target HSF1 (Homo sapiens, UniProt Q00613 1-529). The settings on record: protein: recombinant; tags: N-terminal GST; chain copies: 3; dsDNA, one strand shown. The method, boiled down: as §1
The target in a further assay is T2, SPIC (Homo sapiens, UniProt Q8N5J4 1-248).
T2 sequence: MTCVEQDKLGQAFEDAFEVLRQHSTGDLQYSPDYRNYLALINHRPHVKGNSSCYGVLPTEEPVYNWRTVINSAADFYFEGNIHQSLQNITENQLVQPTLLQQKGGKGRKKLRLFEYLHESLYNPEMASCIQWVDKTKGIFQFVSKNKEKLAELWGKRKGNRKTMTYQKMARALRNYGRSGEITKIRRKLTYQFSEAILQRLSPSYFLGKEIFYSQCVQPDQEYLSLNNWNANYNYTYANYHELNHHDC
To be noted: protein: recombinant; tags: N-terminal GST; dsDNA, one strand shown. The method, boiled down:
as §1

The target of the next assay is ELF4 (Homo sapiens, UniProt Q99607 1-663). To be noted: protein: recombinant; tags: N-terminal GST; dsDNA, one strand shown. A digest of the protocol: as §1
Chain of ELF4 (Q99607 whole entry): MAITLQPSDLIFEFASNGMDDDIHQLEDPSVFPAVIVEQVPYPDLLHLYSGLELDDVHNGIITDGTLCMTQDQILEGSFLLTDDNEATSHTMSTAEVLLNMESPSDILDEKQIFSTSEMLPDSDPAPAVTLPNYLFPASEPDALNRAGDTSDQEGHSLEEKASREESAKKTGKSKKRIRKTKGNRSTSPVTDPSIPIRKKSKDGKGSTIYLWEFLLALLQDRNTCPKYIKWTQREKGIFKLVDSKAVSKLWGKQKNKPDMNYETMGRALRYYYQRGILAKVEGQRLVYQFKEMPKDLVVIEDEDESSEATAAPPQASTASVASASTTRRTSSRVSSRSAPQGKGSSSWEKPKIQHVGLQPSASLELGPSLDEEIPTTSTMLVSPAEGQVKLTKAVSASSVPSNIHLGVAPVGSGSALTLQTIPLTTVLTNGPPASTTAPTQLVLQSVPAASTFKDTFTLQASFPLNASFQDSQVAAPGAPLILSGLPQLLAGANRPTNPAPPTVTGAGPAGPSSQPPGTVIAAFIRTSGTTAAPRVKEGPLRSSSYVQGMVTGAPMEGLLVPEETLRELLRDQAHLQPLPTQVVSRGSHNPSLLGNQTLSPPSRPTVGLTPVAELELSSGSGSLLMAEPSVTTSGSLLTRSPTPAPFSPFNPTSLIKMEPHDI
A further assay deals with T3, ELK4 (Homo sapiens, UniProt P28324-2 1-405).
T3 sequence: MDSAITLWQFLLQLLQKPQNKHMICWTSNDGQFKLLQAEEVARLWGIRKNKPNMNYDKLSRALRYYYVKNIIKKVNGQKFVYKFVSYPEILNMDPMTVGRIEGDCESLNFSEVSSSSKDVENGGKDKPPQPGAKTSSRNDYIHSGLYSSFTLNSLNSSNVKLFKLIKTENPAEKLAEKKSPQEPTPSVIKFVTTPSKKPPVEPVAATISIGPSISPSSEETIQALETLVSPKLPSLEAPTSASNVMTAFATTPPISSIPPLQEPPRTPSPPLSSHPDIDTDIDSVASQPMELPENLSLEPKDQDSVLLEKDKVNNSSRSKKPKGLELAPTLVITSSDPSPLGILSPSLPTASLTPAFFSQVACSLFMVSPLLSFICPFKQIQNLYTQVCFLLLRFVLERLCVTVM
To be noted: protein: recombinant; tags: N-terminal GST; dsDNA, one strand shown. The method, boiled down:
as §1

The target in a further assay is T4, ETV2 (Homo sapiens, UniProt O00321 1-342).
T4 sequence: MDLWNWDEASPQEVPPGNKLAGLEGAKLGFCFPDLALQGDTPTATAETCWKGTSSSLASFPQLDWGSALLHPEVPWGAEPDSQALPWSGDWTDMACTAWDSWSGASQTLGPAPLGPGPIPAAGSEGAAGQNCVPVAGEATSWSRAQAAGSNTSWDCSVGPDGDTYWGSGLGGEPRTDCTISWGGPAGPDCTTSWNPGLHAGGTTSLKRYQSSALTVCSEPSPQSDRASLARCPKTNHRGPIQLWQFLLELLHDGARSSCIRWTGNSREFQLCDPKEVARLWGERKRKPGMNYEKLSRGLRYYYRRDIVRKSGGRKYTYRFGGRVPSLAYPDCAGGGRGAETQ
The settings on record: protein: recombinant; tags: N-terminal GST; dsDNA, one strand shown. The method, boiled down:
as §1

Another assay addresses T5, ELF3 (Homo sapiens, UniProt P78545 1-371).
T5 sequence: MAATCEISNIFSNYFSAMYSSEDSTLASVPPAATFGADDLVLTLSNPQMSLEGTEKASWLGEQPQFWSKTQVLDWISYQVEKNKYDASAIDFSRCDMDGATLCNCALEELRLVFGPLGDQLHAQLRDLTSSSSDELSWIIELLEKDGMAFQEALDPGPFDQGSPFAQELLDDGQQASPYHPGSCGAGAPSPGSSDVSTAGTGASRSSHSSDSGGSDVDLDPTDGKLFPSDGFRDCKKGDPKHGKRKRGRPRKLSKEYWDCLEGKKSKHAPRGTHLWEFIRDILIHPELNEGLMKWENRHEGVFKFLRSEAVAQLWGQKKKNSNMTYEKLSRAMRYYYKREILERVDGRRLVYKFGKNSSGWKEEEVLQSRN
The settings on record: protein: recombinant; tags: N-terminal GST; dsDNA, one strand shown. The method, boiled down: as §1

The target of the next assay is CRX (Homo sapiens, UniProt O43186 1-299). To be noted: protein: recombinant; tags: N-terminal GST; dsDNA, one strand shown. A digest of the protocol: as §1
Chain of CRX (O43186 whole entry): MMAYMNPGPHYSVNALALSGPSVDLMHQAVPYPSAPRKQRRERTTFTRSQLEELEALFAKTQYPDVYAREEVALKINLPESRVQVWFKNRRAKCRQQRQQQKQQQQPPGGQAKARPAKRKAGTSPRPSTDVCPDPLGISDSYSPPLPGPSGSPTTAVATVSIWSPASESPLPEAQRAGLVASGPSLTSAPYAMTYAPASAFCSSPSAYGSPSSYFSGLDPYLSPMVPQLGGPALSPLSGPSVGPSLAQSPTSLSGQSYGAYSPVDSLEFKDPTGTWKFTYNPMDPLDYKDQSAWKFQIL
For the next assay, the target named is ETV1 (Homo sapiens, UniProt P50549 1-477). The settings on record: protein: recombinant; tags: N-terminal GST; dsDNA, one strand shown. A digest of the protocol: as §1
Chain of ETV1 (P50549 whole entry): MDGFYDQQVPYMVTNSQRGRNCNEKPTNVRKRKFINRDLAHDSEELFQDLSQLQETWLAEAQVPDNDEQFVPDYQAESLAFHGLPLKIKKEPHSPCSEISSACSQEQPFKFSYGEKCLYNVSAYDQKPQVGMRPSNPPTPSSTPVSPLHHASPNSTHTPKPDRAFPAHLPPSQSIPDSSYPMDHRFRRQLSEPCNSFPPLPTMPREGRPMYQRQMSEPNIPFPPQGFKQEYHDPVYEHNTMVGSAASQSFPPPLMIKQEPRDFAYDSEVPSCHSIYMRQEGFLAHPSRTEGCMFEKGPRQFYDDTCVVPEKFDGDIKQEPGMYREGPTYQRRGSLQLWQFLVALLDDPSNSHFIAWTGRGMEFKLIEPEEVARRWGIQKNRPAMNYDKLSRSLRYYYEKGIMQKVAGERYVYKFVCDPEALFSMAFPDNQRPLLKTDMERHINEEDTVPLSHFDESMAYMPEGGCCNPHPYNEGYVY
Another assay concerns the target T6, ERF (Homo sapiens, UniProt P50548 1-548).
T6 sequence: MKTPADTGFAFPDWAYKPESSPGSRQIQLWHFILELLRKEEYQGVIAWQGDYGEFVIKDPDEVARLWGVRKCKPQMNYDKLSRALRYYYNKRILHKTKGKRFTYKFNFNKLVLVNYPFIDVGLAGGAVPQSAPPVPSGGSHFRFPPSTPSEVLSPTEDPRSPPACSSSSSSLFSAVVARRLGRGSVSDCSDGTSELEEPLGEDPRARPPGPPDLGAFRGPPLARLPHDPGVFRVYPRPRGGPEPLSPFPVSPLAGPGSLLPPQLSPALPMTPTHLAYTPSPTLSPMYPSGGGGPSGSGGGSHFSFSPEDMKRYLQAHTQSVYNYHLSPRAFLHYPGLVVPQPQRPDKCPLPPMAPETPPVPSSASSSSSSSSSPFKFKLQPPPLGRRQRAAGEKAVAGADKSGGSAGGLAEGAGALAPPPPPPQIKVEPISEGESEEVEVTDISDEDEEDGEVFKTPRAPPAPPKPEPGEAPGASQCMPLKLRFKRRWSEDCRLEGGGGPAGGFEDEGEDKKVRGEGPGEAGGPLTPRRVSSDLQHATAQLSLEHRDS
To be noted: protein: recombinant; tags: N-terminal GST; dsDNA, one strand shown. A digest of the protocol: as §1

The next assay has as its target T7, ETV3L (Homo sapiens, UniProt Q6ZN32 1-361).
T7 sequence: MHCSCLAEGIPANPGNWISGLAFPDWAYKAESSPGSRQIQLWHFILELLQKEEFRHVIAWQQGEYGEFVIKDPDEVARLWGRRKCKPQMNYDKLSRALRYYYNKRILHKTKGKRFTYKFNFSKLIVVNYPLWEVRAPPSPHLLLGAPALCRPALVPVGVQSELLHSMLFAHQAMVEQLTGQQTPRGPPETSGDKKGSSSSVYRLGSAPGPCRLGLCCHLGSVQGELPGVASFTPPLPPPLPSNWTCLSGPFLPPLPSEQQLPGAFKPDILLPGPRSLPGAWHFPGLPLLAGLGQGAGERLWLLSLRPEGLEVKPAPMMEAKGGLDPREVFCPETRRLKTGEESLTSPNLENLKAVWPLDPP
To be noted: protein: recombinant; tags: N-terminal GST; dsDNA, one strand shown. A digest of the protocol: as §1

The next assay deals with T8, ETS2 (Homo sapiens, UniProt P15036 1-469).
T8 sequence: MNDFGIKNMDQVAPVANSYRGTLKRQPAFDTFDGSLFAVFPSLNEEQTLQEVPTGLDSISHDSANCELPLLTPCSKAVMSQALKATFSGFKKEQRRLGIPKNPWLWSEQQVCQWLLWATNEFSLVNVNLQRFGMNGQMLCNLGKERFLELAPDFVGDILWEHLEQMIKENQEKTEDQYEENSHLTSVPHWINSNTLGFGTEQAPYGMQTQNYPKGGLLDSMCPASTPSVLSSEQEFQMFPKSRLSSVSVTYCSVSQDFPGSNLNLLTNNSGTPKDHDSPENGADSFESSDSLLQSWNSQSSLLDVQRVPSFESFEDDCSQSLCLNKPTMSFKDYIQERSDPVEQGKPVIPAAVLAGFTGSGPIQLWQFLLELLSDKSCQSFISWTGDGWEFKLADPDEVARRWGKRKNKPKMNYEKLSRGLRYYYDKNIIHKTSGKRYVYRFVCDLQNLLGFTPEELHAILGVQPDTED
To be noted: protein: recombinant; tags: N-terminal GST; dsDNA, one strand shown. A digest of the protocol:
as §1

For the next assay, the target named is T9, SPDEF (Homo sapiens, UniProt O95238 1-335).
T9 sequence: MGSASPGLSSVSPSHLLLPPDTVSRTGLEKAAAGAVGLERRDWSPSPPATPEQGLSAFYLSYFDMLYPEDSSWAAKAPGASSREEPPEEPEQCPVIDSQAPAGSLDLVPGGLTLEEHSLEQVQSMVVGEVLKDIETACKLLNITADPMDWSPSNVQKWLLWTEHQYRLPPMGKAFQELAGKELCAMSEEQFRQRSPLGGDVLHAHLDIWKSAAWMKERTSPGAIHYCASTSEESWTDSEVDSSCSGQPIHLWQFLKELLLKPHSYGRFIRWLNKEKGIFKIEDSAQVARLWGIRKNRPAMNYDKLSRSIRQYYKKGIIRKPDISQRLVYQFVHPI
To be noted: protein: recombinant; tags: N-terminal GST; dsDNA, one strand shown. A digest of the protocol:
as §1

Another assay has as its target T10, ETV7 (Homo sapiens, UniProt Q9Y603 1-341).
T10 sequence: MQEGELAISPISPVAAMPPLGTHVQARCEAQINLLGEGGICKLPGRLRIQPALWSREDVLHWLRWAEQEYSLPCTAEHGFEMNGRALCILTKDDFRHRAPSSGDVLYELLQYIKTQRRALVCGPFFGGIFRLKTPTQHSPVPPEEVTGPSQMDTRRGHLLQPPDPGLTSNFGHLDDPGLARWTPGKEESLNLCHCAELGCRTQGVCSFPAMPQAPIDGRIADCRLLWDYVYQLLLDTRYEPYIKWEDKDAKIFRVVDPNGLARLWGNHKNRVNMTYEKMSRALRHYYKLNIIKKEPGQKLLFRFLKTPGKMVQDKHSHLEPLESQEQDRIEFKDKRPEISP
The settings on record: protein: recombinant; tags: N-terminal GST; dsDNA, one strand shown. The method, boiled down:
as §1

A further assay has as its target T11, ELF5 (Homo sapiens, UniProt Q9UKW6-2 1-255).
T11 sequence: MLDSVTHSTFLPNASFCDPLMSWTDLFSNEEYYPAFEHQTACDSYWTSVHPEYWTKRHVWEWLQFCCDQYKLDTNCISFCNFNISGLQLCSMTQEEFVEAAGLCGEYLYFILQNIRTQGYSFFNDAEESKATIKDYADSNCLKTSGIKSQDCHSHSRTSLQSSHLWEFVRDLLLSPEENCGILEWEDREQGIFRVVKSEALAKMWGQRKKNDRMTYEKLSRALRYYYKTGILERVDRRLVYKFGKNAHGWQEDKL
To be noted: protein: recombinant; tags: N-terminal GST; dsDNA, one strand shown. The method, boiled down:
as §1

The target of a further assay is T12, ETV3 (Homo sapiens, UniProt P41162-2 1-143).
T12 sequence: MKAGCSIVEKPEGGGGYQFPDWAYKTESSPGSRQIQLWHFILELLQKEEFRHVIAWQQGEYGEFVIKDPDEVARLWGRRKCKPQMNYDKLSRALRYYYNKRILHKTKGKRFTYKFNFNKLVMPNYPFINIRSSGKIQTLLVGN
To be noted: protein: recombinant; tags: N-terminal GST; dsDNA, one strand shown. A digest of the protocol:
as §1

The target of the next assay is ETV6 (Homo sapiens, UniProt P41212 1-452). The settings on record: protein: recombinant; tags: N-terminal GST; dsDNA, one strand shown. The method, boiled down:
as §1

Chain of HSF1 (Q00613 whole entry): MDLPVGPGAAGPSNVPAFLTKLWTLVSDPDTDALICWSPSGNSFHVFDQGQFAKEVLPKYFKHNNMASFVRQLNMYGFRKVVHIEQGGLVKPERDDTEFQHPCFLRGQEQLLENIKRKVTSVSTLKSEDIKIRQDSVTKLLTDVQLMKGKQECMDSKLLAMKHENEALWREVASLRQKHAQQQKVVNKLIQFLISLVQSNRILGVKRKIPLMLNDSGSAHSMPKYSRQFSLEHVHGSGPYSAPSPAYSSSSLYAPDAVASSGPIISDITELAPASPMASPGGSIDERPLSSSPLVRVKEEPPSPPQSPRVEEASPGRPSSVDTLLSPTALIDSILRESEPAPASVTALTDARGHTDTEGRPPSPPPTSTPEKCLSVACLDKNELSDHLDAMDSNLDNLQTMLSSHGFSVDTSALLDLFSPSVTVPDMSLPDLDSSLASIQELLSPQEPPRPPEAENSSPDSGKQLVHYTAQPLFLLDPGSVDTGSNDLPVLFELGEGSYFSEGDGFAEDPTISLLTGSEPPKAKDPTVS
Chain of ETV6 (P41212 whole entry): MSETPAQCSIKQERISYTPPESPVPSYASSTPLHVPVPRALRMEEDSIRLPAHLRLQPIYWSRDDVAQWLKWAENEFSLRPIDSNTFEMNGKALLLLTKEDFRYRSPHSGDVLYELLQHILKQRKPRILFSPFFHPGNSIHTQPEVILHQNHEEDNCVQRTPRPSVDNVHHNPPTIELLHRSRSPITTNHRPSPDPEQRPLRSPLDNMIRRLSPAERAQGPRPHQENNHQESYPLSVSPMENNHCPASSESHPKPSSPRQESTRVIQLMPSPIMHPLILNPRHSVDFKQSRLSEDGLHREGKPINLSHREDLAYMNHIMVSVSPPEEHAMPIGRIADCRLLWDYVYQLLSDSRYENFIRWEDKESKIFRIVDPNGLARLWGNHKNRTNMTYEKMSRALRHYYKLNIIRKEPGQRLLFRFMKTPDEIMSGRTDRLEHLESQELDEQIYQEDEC

As to ATTGAC, the binding signal with FEV was 1.18 fold enrichment (6-mer frequency, TF over GST control); with ETV5, 1.17 fold enrichment (6-mer frequency, TF over GST control); in the assay with HSF1, 1.01 fold enrichment (6-mer frequency, TF over GST control); with SPIC, 1.11 fold enrichment (6-mer frequency, TF over GST control); with ELF4 it was 1.15 fold enrichment (6-mer frequency, TF over GST control); with ELK4, 1.34 fold enrichment (6-mer frequency, TF over GST control). Also, the binding signal in the assay with ETV2 is 1.38 fold enrichment (6-mer frequency, TF over GST control); with ELF3 it was 1.19 fold enrichment (6-mer frequency, TF over GST control); with CRX, 1.11 fold enrichment (6-mer frequency, TF over GST control); in the assay with ETV1, 1.1 fold enrichment (6-mer frequency, TF over GST control); with ERF, 1.24 fold enrichment (6-mer frequency, TF over GST control); with ETV3L, 1.26 fold enrichment (6-mer frequency, TF over GST control). The binding signal with ETS2 is 1.36 fold enrichment (6-mer frequency, TF over GST control); with SPDEF, 1.12 fold enrichment (6-mer frequency, TF over GST control); with ETV7, 1.25 fold enrichment (6-mer frequency, TF over GST control); with ELF5, 1.19 fold enrichment (6-mer frequency, TF over GST control); with ETV3, 1.21 fold enrichment (6-mer frequency, TF over GST control); in the assay with ETV6, 1.23 fold enrichment (6-mer frequency, TF over GST control).

(Values after paper PMC7862700, “An all-to-all approach to the identification of sequence-specific readers for epigenetic DNA modifications on cytosine”.)
